Measurements taken from PubChem BioAssay (NCI).
This is part of a sample that, as a whole, favours compounds with a hit. Of some 79,000 tested, about 15% had one in any assay. Values without a mark were called inactive. Activity calls are given as the source filed them. No stated cut-off is given here; in the data, active means growth inhibition above about 70%; inactive means the rest.

What was measured:
[1] = NCI Yeast Anticancer Drug Screen. Data for the rad50 strain (AID 155);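 further: 0% = growth of vehicle-only cultures of the same strain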; conditions: S. cerevisiae rad50 strain growth inhibition, hits give high values
Procedure, shortened: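 Relative growth inhibition (compound vs vehicle) was measured in yeast with a defined repair-gene alteration.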

[2] = NCI Yeast Anticancer Drug Screen. Data for the mec2-1 strain (AID 157); conditions: S. cerevisiae mec2-1 strain, hits give high values
Procedure, shortened: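 Strain: mec2-1 (DNA repair/cell cycle alteration). Compound exposure, then growth measured; inhibition expressed relative to vehicle.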

[3] = NCI Yeast Anticancer Drug Screen. Data for the sgs1 mgt1 strain (AID 161);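 further: 0% = growth of cultures given vehicle only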; conditions: S. cerevisiae sgs1 mgt1 strain, hits give high values
Procedure, shortened: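 Test agents were incubated with a DNA-repair-mutant yeast strain. Growth was then read and compared against vehicle-treated controls.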

[4] = NCI Yeast Anticancer Drug Screen. Data for the cln2 rad14 strain (AID 165);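 further: 0% = growth equal to vehicle treated cultures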; conditions: S. cerevisiae cln2 rad14 strain, hits give high values
Procedure, shortened: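 Compounds are applied to the cln2 rad14 yeast strain, and growth is then compared with that of vehicle-treated cultures to give inhibition.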

[5] = NCI Yeast Anticancer Drug Screen. Data for the bub3 strain (AID 167); conditions: S. cerevisiae bub3 mutant strain, hits give high values
Procedure, shortened: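 Screening used yeast with an engineered genetic alteration affecting cell cycle control. Compound-exposed cultures were compared with vehicle cultures, and reduced growth was taken as inhibition.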

[6] = NCI Yeast Anticancer Drug Screen. Data for the mlh1 rad18 strain (AID 175); conditions: S. cerevisiae mlh1 rad18 strain growth inhibition, hits give high values
Procedure, shortened: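 Read-out is yeast growth inhibition, calculated against vehicle-only controls. The compound was applied to a strain engineered with DNA damage repair alterations.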

[7] = at 5.0 µM (retest, dose inferred, filed as 0.5)
[8] = at 50.0 µM (retest, dose inferred, filed as 5.0)

| SMILES | growth inhibition [1, 7] | growth inhibition [1, 8] | growth inhibition ([1]; at 50.0 µM) | growth inhibition [2, 7] | growth inhibition [2, 8] | growth inhibition ([2]; at 50.0 µM) | growth inhibition [3, 7] | growth inhibition [3, 8] | growth inhibition ([3]; at 50.0 µM) | growth inhibition [4, 7] | growth inhibition [4, 8] | growth inhibition ([4]; at 50.0 µM) | growth inhibition [5, 7] | growth inhibition [5, 8] | growth inhibition ([5]; at 50.0 µM) | growth inhibition [6, 7] | growth inhibition [6, 8] | growth inhibition ([6]; at 50.0 µM) |
| --- | --- | --- | --- | --- | --- | --- | --- | --- | --- | --- | --- | --- | --- | --- | --- | --- | --- | --- |
| CCCNCC/C=C/[Si](C)(C)C | -17% | 99% (active) | 98.7% (active) | -9% | 99% (active) | 96.5% (active) | -3% | 99% (active) | 97.6% (active) | 4% | 99% (active) | 98.5% (active) | -2% | 99% (active) | 98.8% (active) | 10% | 99% (active) | 98.8% (active) |
| S=c1[nH]c2ccc(Br)cc2c(=S)n1-c1ccccc1 | -1% | 19% | 90.5% (active) | 1% | 5% | 91.2% (active) | 0% | 24% | 89.5% (active) | -1% | 4% | 88% (active) | -9% | 14% | 89.4% (active) | -29% | 5% | 87.7% (active) |
| CN(C)C1=NC2=S(SC(Nc3ccccc3)=N2)S1 (configuration not stated) | -4% | 15% | 10.8% | -7% | 33% | -1% | 10% | 28% | -19.1% | 10% | 24% | -0.75% | 3% | 20% | 44% | 24% | 43% | -7.4% |
| O=C(N/N=C/c1ccccc1O)C1Cc2ccccc2C1C(Cl)Cl (configuration not stated) | 51% | 97% (active) | 88% (active) | 36% | 98% (active) | 91.3% (active) | 47% | 99% (active) | 93% (active) | 31% | 95% (active) | 89.5% (active) | 45% | 82% (active) | 90.7% (active) | 59% | 98% (active) | 90.8% (active) |
| O=C(CC(O)(CC(=O)OCc1ccccc1)C(=O)OCc1ccccc1)OCc1ccccc1 | -3% | -23% | 99.2% (active) | -2% | -27% | 99.5% (active) | -4% | -22% | 99.1% (active) | 11% | -10% | 98.2% (active) | -1% | -34% | 99.4% (active) | 3% | -9% | 99% (active) |
| c1ccc(-c2nc3nc4ccccc4nc3nc2-c2ccccn2)nc1 | -8% | 84% (active) | 24.9% | 4% | 92% (active) | 0.9% | 8% | 87% (active) | 20.6% | -5% | 85% (active) | -19.1% | -4% | 98% (active) | 50.6% | 14% | 98% (active) | 22.8% |
| CCC(=O)N(CCC(C)C)c1ccccc1 | 3% | 7% | 11.8% | -2% | 2% | -2.15% | 0% | 1% | -8.65% | 3% | 4% | 41.1% | 3% | -11% | -18.6% | 3% | 2% | -11.9% |
| c1cc[c]([Sn]([S]c2cccc3cccnc23)([c]2ccccc2)[c]2ccccc2)cc1 | 100% (active) | 98% (active) | 96.3% (active) | 100% (active) | 100% (active) | 98.7% (active) | 100% (active) | 99% (active) | 96.9% (active) | 99% (active) | 99% (active) | 94.2% (active) | 99% (active) | 99% (active) | 99% (active) | 100% (active) | 99% (active) | 98.1% (active) |
| ClC1CC[N-]CC1.ClC1CC[N-]CC1.[Cl][Pt+2]([Cl])([Cl])[Cl] | 50% | 96% (active) | 89.5% (active) | 42% | 98% (active) | 90.9% (active) | 58% | 98% (active) | 90.2% (active) | 36% | 98% (active) | 87.4% (active) | 64% | 98% (active) | 93% (active) | 35% | 96% (active) | 91.7% (active) |
| O=C1OC2=C(CCc3nc(-c4ccccc4)sc32)C(N(c2ccccc2)c2ccccc2)C1(Cl)Cl (configuration not stated) | -4% | 11% | 63.6% | -5% | 12% | 41.8% | 1% | 19% | 73% (active) | -13% | -15% | 60.1% | 0% | -3% | 49% | 2% | 9% | 68.7% |
| Cc1nn(C(=O)c2ccncc2)c(C)c1N=Nc1ccccc1[N+](=O)[O-] | 49% | 96% (active) | 61.3% | 11% | 93% (active) | 20.6% | 11% | 90% (active) | 84.8% (active) | 21% | 6% | -3.25% | -1% | 14% | 2.4% | 4% | 94% (active) | 26.1% |
| CCc1c(-c2ccccc2)c(CN2CCCCC2)c2ccccn12 | 6% | 3% | -1.4% | 13% | 13% | -4.85% | 0% | 37% | 88.2% (active) | -6% | 26% | -20% | -4% | 26% | -5.5% | -12% | 5% | 21.9% |
| CC1c2cc(c3c(c2O)CN([C@@H](C)C2CCCCC2)CO3)C(C)c2cc(c3c(c2O)CN([C@@H](C)C2CCCCC2)CO3)C(C)c2cc(c3c(c2O)CN([C@@H](C)C2CCCCC2)CO3)C(C)c2cc1c1c(c2O)CN([C@@H](C)C2CCCCC2)CO1 (some centres not stated) | -3% | -5% | 36.6% | -1% | -28% | 2.9% | -3% | -10% | 42.9% | -2% | -44% | 30.8% | -1% | -13% | 69.2% | -6% | -16% | 47.3% |
| Nc1cc(F)c(F)cc1Sc1cc(F)c(F)cc1N | 39% | 95% (active) | 99.2% (active) | 31% | 99% (active) | 99.2% (active) | 52% | 98% (active) | 99.2% (active) | 41% | 98% (active) | 89.9% (active) | 29% | 98% (active) | 99.5% (active) | 54% | 97% (active) | 99.2% (active) |
| COC(=O)C1=C(CS(=O)c2ccccc2[N+](=O)[O-])ON(C)C1c1ccccc1 (configuration not stated) | 3% | 49% | 6.55% | -9% | 66% | 53.1% | 13% | 74% (active) | 56.8% | -4% | 11% | 22.2% | -3% | 45% | 59.4% | 5% | 13% | 68.5% |
| COC(=O)C1(c2ccc(N(C)C)cc2OC)CCCN(C(=O)Oc2ccccc2[N+](=O)[O-])CCc2c1[nH]c1ccccc21 (configuration not stated) | 69% | 71% (active) | 74.9% (active) | 83% (active) | 80% (active) | 66.8% | 52% | 55% | 72.8% (active) | 39% | 52% | 50.5% | 53% | 85% (active) | 42% | 83% (active) | 88% (active) | 75.2% (active) |
| O=C1c2ccc(O)c(O)c2C(=O)c2cccc(O)c21 | 68% | 72% (active) | 28.1% | 30% | 49% | 3.9% | 83% (active) | 84% (active) | 36.6% | 34% | 46% | 22.7% | 91% (active) | 93% (active) | 18.4% | 83% (active) | 88% (active) | 26.3% |
| Clc1ccc(OCCC(Cn2ccnc2)c2ccc(Cl)cc2Cl)c(Cl)c1 (configuration not stated) | 94% (active) | 98% (active) | 66% | 91% (active) | 99% (active) | 55.9% | 94% (active) | 98% (active) | 58.2% | 86% (active) | 97% (active) | 64% | 93% (active) | 98% (active) | 48.1% | 90% (active) | 98% (active) | 55.7% |
| Nc1ccc2nc(Nc3ccc(F)cc3)cnc2c1 | -11% | 63% | 63.5% | -9% | 27% | 15.4% | -18% | 36% | 56% | 17% | 49% | 28.9% | 7% | 73% (active) | 60% | 7% | 77% (active) | 65.2% |
